Test results as given in article PMC7862700, “An all-to-all approach to the identification of sequence-specific readers for epigenetic DNA modifications on cytosine”.

Experiments:
Assay in all cases: DAPPL (digital affinity profiling via proximity ligation, sequencing); 10 mM Tris-HCl pH 7.5, 50 mM NaCl, 1 mM DTT, 4% glycerol, room temperature, 30 min; GST-TFs on glutathione beads, 16-mer random dsDNA library, 0.1% formaldehyde crosslink after washing; high values mean tight binding
FEV = molecular target: T1, FEV (Homo sapiens, UniProt Q99581 1-238); conditions: protein: recombinant; tags: N-terminal GST; dsDNA, one strand shown
T1 sequence: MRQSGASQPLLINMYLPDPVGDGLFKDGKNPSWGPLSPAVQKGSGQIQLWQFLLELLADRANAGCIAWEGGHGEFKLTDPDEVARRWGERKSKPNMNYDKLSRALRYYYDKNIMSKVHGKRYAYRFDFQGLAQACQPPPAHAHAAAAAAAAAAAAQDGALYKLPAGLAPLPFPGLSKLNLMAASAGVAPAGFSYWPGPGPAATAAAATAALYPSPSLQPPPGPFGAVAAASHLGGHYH
Method in brief: (§1)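 GST fusions of human transcription factors were expressed in yeast and captured with glutathione beads. Once given DNA barcodes and pooled alongside a tag-only sample, they were incubated for 30 min at room temperature with 200 nmole of a random double-stranded 16-mer DNA library in Tris/NaCl/DTT/glycerol buffer, then washed, crosslinked (0.1% formaldehyde), proximity-ligated, PCR-amplified and sequenced on an Illumina NextSeq500. The binding signal of each hexamer is its read frequency for a factor divided by its frequency for the tag-only sample.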

ETV5 = ETV5 (Homo sapiens, UniProt P41161 1-510); conditions: protein: recombinant; tags: N-terminal GST; dsDNA, one strand shown
ETV5, sequence (P41161 whole entry): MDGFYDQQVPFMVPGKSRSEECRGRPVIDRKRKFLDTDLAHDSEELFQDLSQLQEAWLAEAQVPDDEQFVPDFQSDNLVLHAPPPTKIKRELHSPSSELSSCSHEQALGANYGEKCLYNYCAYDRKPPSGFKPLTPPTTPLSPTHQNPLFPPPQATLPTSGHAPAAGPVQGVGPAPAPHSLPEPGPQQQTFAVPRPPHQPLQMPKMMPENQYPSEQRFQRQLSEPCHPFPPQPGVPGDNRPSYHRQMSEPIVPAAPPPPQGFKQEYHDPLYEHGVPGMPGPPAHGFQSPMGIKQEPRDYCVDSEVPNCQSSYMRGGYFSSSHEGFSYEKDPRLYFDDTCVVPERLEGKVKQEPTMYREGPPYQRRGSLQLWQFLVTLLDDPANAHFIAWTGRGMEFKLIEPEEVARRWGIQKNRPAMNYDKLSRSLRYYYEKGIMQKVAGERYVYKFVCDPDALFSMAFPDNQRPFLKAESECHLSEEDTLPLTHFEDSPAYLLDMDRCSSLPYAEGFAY
Method in brief: as §1

HSF1 = HSF1 (Homo sapiens, UniProt Q00613 1-529); conditions: protein: recombinant; tags: N-terminal GST; chain copies: 3; dsDNA, one strand shown
HSF1, sequence (Q00613 whole entry): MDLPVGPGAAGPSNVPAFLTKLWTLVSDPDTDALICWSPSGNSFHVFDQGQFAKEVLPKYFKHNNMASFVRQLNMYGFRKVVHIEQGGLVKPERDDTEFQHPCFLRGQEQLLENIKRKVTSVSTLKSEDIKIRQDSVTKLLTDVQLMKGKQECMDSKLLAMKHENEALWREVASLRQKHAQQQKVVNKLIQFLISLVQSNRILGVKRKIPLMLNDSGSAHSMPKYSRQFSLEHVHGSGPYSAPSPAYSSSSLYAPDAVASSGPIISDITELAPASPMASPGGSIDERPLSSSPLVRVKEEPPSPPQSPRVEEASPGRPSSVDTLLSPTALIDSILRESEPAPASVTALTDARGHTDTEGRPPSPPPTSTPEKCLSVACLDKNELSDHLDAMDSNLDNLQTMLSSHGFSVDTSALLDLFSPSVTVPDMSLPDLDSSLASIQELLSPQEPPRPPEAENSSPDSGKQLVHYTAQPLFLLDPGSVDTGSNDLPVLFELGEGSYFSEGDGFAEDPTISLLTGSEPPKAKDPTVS
Method in brief: as §1

SPIC = molecular target: T2, SPIC (Homo sapiens, UniProt Q8N5J4 1-248); conditions: protein: recombinant; tags: N-terminal GST; dsDNA, one strand shown
T2 sequence: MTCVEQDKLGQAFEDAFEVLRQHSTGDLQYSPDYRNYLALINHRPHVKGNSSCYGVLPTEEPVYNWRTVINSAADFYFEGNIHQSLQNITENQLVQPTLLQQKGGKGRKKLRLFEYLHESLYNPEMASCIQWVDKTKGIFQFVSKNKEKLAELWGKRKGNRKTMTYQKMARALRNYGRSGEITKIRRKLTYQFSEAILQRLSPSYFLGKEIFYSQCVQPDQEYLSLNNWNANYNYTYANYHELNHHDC
Method in brief: as §1

ELF4 = ELF4 (Homo sapiens, UniProt Q99607 1-663); conditions: protein: recombinant; tags: N-terminal GST; dsDNA, one strand shown
ELF4, sequence (Q99607 whole entry): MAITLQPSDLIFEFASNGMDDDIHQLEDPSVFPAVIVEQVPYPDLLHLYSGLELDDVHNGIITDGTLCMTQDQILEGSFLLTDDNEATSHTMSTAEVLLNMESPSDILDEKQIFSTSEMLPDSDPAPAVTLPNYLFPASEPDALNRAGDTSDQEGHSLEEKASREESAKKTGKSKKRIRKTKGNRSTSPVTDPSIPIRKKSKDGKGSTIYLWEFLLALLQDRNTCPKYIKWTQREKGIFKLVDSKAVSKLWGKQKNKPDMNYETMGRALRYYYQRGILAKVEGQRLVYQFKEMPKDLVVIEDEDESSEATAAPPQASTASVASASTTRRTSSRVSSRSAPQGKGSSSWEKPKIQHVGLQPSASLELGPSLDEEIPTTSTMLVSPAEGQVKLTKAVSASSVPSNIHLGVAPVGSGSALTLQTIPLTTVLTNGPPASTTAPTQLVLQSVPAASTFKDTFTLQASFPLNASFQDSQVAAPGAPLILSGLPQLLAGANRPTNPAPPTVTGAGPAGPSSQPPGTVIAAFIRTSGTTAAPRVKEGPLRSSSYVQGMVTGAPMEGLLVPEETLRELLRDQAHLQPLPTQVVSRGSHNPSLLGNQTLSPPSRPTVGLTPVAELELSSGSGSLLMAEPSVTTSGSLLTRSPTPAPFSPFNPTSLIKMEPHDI
Method in brief: as §1

ELK4 = molecular target: T3, ELK4 (Homo sapiens, UniProt P28324-2 1-405); conditions: protein: recombinant; tags: N-terminal GST; dsDNA, one strand shown
T3 sequence: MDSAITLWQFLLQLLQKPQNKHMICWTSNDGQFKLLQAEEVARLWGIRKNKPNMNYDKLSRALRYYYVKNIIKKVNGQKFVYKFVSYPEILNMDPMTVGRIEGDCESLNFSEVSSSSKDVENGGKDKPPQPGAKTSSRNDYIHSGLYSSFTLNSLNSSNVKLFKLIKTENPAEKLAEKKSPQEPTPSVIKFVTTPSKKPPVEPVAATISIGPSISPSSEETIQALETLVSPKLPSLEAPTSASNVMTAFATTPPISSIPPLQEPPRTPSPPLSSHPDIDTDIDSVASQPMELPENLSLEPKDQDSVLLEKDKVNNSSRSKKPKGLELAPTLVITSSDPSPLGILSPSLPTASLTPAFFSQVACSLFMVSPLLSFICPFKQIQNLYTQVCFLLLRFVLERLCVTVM
Method in brief: as §1

ELF3 = molecular target: T4, ELF3 (Homo sapiens, UniProt P78545 1-371); conditions: protein: recombinant; tags: N-terminal GST; dsDNA, one strand shown
T4 sequence: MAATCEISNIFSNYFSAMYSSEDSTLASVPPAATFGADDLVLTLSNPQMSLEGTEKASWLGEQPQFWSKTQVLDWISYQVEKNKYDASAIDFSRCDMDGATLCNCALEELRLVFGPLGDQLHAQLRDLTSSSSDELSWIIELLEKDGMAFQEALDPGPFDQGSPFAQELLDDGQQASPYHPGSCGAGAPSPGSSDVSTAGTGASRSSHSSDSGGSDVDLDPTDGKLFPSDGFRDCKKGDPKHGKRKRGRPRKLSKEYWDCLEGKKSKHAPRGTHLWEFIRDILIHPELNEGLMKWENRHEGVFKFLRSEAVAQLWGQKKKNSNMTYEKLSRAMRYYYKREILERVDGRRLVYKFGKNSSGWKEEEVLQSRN
Method in brief: as §1

CRX = CRX (Homo sapiens, UniProt O43186 1-299); conditions: protein: recombinant; tags: N-terminal GST; dsDNA, one strand shown
CRX, sequence (O43186 whole entry): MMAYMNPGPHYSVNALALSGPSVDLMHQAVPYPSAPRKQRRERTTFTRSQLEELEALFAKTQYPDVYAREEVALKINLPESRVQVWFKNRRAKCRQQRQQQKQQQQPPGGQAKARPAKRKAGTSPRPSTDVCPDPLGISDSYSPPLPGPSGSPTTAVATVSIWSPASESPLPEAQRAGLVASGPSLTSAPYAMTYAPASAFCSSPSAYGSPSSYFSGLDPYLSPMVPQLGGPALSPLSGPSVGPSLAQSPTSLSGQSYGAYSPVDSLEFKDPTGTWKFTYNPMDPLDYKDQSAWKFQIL
Method in brief: as §1

ETV1 = ETV1 (Homo sapiens, UniProt P50549 1-477); conditions: protein: recombinant; tags: N-terminal GST; dsDNA, one strand shown
ETV1, sequence (P50549 whole entry): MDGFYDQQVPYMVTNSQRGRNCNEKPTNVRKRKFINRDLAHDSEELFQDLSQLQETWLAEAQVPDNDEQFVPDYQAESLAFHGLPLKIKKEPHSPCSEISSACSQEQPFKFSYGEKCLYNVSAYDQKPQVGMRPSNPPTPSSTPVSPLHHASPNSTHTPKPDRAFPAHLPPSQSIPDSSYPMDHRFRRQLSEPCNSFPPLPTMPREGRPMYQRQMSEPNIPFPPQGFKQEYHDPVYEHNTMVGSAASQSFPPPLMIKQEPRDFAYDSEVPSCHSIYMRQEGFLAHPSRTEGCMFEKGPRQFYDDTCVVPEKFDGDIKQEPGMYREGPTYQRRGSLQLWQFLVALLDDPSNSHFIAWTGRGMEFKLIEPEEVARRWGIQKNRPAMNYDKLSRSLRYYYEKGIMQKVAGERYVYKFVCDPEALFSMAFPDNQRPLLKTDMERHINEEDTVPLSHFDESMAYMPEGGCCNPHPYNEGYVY
Method in brief: as §1

ERF = molecular target: T5, ERF (Homo sapiens, UniProt P50548 1-548); conditions: protein: recombinant; tags: N-terminal GST; dsDNA, one strand shown
T5 sequence: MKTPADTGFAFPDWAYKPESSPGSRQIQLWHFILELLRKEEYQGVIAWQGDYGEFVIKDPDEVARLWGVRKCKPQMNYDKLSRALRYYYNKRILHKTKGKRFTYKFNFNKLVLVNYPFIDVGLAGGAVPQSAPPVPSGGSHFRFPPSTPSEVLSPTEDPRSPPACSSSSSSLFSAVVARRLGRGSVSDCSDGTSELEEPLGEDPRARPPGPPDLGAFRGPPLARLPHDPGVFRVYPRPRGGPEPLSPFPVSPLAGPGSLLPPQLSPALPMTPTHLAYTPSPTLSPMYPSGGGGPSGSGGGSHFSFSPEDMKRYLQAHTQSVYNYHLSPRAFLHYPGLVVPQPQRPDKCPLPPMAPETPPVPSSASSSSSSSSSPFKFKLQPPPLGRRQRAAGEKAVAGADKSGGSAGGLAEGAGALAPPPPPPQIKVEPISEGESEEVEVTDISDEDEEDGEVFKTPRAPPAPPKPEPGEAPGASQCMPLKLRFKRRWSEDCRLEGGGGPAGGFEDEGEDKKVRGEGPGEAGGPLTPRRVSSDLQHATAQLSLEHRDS
Method in brief: as §1

ETV3L = molecular target: T6, ETV3L (Homo sapiens, UniProt Q6ZN32 1-361); conditions: protein: recombinant; tags: N-terminal GST; dsDNA, one strand shown
T6 sequence: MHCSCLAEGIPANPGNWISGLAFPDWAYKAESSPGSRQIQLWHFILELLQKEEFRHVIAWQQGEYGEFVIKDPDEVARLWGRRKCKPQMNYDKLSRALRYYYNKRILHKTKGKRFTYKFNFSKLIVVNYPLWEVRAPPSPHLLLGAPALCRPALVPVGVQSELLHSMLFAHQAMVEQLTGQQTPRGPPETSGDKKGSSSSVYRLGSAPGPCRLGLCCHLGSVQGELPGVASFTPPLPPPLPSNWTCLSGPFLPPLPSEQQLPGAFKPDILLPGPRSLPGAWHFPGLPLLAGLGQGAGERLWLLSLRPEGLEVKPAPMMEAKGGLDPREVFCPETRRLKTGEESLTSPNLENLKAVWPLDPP
Method in brief: as §1

ETS2 = molecular target: T7, ETS2 (Homo sapiens, UniProt P15036 1-469); conditions: protein: recombinant; tags: N-terminal GST; dsDNA, one strand shown
T7 sequence: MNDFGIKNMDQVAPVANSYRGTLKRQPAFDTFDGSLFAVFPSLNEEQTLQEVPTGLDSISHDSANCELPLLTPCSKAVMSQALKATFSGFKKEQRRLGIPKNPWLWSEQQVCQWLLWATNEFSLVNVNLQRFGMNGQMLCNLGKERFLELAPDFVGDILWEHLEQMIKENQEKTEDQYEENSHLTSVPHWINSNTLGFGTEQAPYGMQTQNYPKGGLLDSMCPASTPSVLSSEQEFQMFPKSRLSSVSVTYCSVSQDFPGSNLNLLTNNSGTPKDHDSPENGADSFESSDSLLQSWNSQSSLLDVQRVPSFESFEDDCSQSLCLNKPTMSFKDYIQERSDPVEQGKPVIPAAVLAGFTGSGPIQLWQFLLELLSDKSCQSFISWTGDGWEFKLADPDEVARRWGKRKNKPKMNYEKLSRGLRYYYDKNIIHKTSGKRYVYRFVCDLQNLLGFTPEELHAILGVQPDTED
Method in brief: as §1

SPDEF = molecular target: T8, SPDEF (Homo sapiens, UniProt O95238 1-335); conditions: protein: recombinant; tags: N-terminal GST; dsDNA, one strand shown
T8 sequence: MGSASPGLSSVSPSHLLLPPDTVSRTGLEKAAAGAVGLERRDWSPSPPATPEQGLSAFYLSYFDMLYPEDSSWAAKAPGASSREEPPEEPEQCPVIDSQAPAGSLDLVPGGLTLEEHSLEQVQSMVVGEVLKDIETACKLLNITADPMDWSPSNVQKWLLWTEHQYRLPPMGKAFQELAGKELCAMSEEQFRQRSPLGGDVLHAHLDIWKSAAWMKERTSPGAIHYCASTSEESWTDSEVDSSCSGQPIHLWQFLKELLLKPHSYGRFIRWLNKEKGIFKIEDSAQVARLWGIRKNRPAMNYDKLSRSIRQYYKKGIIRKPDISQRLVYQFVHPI
Method in brief: as §1

ETV7 = molecular target: T9, ETV7 (Homo sapiens, UniProt Q9Y603 1-341); conditions: protein: recombinant; tags: N-terminal GST; dsDNA, one strand shown
T9 sequence: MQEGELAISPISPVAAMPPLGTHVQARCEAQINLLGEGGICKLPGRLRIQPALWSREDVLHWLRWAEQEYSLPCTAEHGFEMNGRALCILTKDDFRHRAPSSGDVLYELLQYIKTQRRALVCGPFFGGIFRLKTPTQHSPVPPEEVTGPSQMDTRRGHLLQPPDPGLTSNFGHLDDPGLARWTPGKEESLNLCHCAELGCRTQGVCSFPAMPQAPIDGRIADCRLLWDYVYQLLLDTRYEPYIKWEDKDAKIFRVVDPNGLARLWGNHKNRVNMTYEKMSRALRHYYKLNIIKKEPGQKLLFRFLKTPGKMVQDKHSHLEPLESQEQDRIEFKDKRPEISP
Method in brief: as §1

ELF5 = molecular target: T10, ELF5 (Homo sapiens, UniProt Q9UKW6-2 1-255); conditions: protein: recombinant; tags: N-terminal GST; dsDNA, one strand shown
T10 sequence: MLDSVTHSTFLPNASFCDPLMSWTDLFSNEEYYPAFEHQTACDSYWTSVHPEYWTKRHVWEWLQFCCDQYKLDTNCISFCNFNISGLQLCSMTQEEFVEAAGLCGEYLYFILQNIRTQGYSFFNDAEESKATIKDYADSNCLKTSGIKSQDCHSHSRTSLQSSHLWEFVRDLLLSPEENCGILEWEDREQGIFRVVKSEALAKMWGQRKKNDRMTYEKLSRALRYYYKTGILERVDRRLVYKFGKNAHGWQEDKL
Method in brief: as §1

ETV3 = molecular target: T11, ETV3 (Homo sapiens, UniProt P41162-2 1-143); conditions: protein: recombinant; tags: N-terminal GST; dsDNA, one strand shown
T11 sequence: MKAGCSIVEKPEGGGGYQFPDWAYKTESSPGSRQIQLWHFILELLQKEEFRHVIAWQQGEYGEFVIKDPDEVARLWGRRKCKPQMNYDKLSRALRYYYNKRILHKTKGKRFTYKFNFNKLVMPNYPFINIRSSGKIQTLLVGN
Method in brief: as §1

ETV6 = ETV6 (Homo sapiens, UniProt P41212 1-452); conditions: protein: recombinant; tags: N-terminal GST; dsDNA, one strand shown
ETV6, sequence (P41212 whole entry): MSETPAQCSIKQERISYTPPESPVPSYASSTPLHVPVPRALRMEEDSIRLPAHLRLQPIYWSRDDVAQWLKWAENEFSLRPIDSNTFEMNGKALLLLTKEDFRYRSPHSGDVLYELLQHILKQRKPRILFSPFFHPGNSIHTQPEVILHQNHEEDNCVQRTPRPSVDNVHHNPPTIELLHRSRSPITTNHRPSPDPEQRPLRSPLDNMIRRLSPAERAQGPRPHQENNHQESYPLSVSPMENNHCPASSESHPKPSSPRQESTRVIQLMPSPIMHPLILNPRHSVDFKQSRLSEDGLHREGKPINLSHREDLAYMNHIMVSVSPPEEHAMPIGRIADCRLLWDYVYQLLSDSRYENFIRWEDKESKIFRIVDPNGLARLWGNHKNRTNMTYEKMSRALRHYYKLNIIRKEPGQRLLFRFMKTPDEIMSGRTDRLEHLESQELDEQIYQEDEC
Method in brief: as §1

Sequence | binding signal (FEV) | binding signal (ETV5) | binding signal (HSF1) | binding signal (SPIC) | binding signal (ELF4) | binding signal (ELK4) | binding signal (ELF3) | binding signal (CRX) | binding signal (ETV1) | binding signal (ERF) | binding signal (ETV3L) | binding signal (ETS2) | binding signal (SPDEF) | binding signal (ETV7) | binding signal (ELF5) | binding signal (ETV3) | binding signal (ETV6)
ATACGC | 1.05 fold enrichment (6-mer frequency, TF over GST control) | 1.13 fold enrichment (6-mer frequency, TF over GST control) | 1.04 fold enrichment (6-mer frequency, TF over GST control) | 1.08 fold enrichment (6-mer frequency, TF over GST control) | 1.18 fold enrichment (6-mer frequency, TF over GST control) | 1.08 fold enrichment (6-mer frequency, TF over GST control) | 1.13 fold enrichment (6-mer frequency, TF over GST control) | 1.12 fold enrichment (6-mer frequency, TF over GST control) | 1.18 fold enrichment (6-mer frequency, TF over GST control) | 1.18 fold enrichment (6-mer frequency, TF over GST control) | 1.14 fold enrichment (6-mer frequency, TF over GST control) | 1.11 fold enrichment (6-mer frequency, TF over GST control) | 1.2 fold enrichment (6-mer frequency, TF over GST control) | 1.06 fold enrichment (6-mer frequency, TF over GST control) | 1.11 fold enrichment (6-mer frequency, TF over GST control) | 1.07 fold enrichment (6-mer frequency, TF over GST control) | 1.2 fold enrichment (6-mer frequency, TF over GST control)
TGCTTA | 1.03 fold enrichment (6-mer frequency, TF over GST control) | 1.09 fold enrichment (6-mer frequency, TF over GST control) | 1.33 fold enrichment (6-mer frequency, TF over GST control) | 1.32 fold enrichment (6-mer frequency, TF over GST control) | 1.11 fold enrichment (6-mer frequency, TF over GST control) | 1.04 fold enrichment (6-mer frequency, TF over GST control) | 1.09 fold enrichment (6-mer frequency, TF over GST control) | 1.78 fold enrichment (6-mer frequency, TF over GST control) | 1.11 fold enrichment (6-mer frequency, TF over GST control) | 1.1 fold enrichment (6-mer frequency, TF over GST control) | 1.09 fold enrichment (6-mer frequency, TF over GST control) | 1.1 fold enrichment (6-mer frequency, TF over GST control) | 1.18 fold enrichment (6-mer frequency, TF over GST control) | 1.12 fold enrichment (6-mer frequency, TF over GST control) | 1.03 fold enrichment (6-mer frequency, TF over GST control) | 1.18 fold enrichment (6-mer frequency, TF over GST control) | 1.1 fold enrichment (6-mer frequency, TF over GST control)
